Test results as given in PubChem BioAssay (EPA / NIEHS).
Inconclusive results are not listed. The source made the active and inactive calls. How the source made its calls, unless noted: active means hit-call score of the fitted dose curve at least 0.9, where 1 is the maximum; inactive means score below 0.9.

Experiments:
[1] = target: Bile acid receptor (Homo sapiens) (UniProt Q96RI1); assay: ATG_FXR_TRANS: Attagene TRANS-FACTORIAL HepG2 Assay for Farnesoid X Receptor (FXR) (AID 2282979; active means hit-call score of the fitted dose curve at least 0.9, where 1 is the maximum;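 further: hits raise reporter mRNA above DMSO so AC50 marks FXR activation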); conditions: HepG2 Attagene TRANS FXR-GAL4 reporter transcription
In short: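 Transient transfection of HepG2 with multiplexed GAL4-UAS reporter units; exogenous FXR-GAL4 chimera. Dose 24 h → TriZol RNA → oligo(dT) RT → PCR, 6-FAM primer extension, HpaI cut → CE. Gain vs DMSO.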

[2] = target: Oxysterols receptor LXR-alpha (Homo sapiens) (UniProt Q13133); assay: ATG_LXRa_TRANS: Attagene TRANS-FACTORIAL HepG2 Assay for human Liver X Receptor alpha (LXRa) (AID 2282980; active means hit-call score of the fitted dose curve at least 0.9, where 1 is the maximum); conditions: HepG2 Attagene TRANS reporter, LXRa transactivation
In short: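 Transfect HepG2 with GAL4-UAS multiplex reporter constructs (TRANS format, chimeric receptor-GAL4); treat 24 h; extract RNA, reverse-transcribe, PCR-amplify, FAM-label, HpaI-digest; resolve fragments by capillary electrophoresis. Upward response vs DMSO.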

[3] = ATG_M_06_TRANS: Attagene TRANS-FACTORIAL HepG2 Assay for M06 Transcription Factor (Internal Marker) (AID 2282983; active means hit-call score of the fitted dose curve at least 0.9, where 1 is the maximum); conditions: HepG2 Attagene TRANS M06 internal marker reporter
In short: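 Background control endpoint: reporter mRNA from transiently transfected HepG2 after 24 h dosing, detected by RT-PCR with capillary electrophoresis fluorescence. Analysed for gain versus DMSO.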

[4] = ATG_M_32_TRANS: Attagene TRANS-FACTORIAL HepG2 Assay for M32 Transcription Factor (Internal Marker) (AID 2282984; active means hit-call score of the fitted dose curve at least 0.9, where 1 is the maximum;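 further: transcript level of a background control reporter unit measured by RT-PCR and capillary electrophoresis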); conditions: HepG2 Attagene TRANS M32 internal marker reporter
In short: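 After 24 h dosing of transfected HepG2 cells, total RNA was reverse-transcribed, reporter sequences PCR-amplified, 6-FAM labelled by primer extension and HpaI-digested before capillary electrophoresis. Signal increase over DMSO was fitted.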

[5] = target: Transcriptional activator Myb (Homo sapiens) (UniProt P10242); assay: ATG_Myb_CIS: Attagene CIS-FACTORIAL HepG2 Assay for human Myeloblastosis (Myb) Proto-Oncogene Transcription Factor (AID 2282986); conditions: HepG2 Attagene CIS-FACTORIAL Myb reporter transcription; actives raise or lower the signal
In short: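 HepG2 cells were transiently transfected with cis-regulated multiple reporter transcription units reflecting endogenous Myb activity, then exposed to compound for 24 hours. Reporter mRNA was measured by RT-PCR with capillary electrophoresis; bidirectional fitting versus DMSO baseline.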

[6] = target: Nuclear respiratory factor 1 (Homo sapiens) (UniProt Q16656); assay: ATG_NRF1_CIS: Attagene CIS-FACTORIAL HepG2 Assay for human Nuclear Respiratory Factor 1 (NRF1) Orphan Gene (AID 2282987); conditions: HepG2 NRF1 cis-element reporter, Attagene multiplex; actives raise or lower the signal
In short: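 HepG2 cells transiently transfected with multiple reporter transcription units under cis-regulatory promoter control, so endogenous transcription-factor activity is read. After 24 h compound exposure, reporter mRNA quantified by RT-PCR, fluorescent labelling, HpaI digestion and capillary electrophoresis; bidirectional fitting versus DMSO.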

[7] = ATG_NFI_CIS: Attagene CIS-FACTORIAL HepG2 Assay for human Nuclear Factor I (NFI) (AID 2282989); conditions: HepG2 cis-regulatory reporter, NFI response element transcription; actives raise or lower the signal
In short: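 After transient transfection of HepG2 with cis-promoter reporter constructs and 24 h dosing, RNA is reverse-transcribed, amplified, 6-FAM end-labelled and HpaI-digested before capillary analysis. Bidirectional curve fitting against DMSO.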

[8] = target: Myc proto-oncogene protein (Homo sapiens) (UniProt P01106); assay: ATG_Myc_CIS: Attagene CIS-FACTORIAL HepG2 Assay for human Myelocytomatosis (Myc) Proto-Oncogene Transcription Factor (AID 2282990); conditions: HepG2, Attagene cis-reporter transcription factor activity; actives raise or lower the signal
In short: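 HepG2 cells transiently transfected with multiple cis-promoter-driven reporter transcription units, so endogenous TF activity is read. After 24 h compound exposure, reporter mRNA was quantified by RT-PCR, 6-FAM labelling, HpaI digestion and capillary electrophoresis; bidirectional fit versus DMSO.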

[9] = ATG_NF_kB_CIS: Attagene CIS-FACTORIAL HepG2 Assay for human Nuclear Factor Kappa B (NF-kB) (AID 2282991); conditions: HepG2 Attagene cis-factorial NF-kB reporter mRNA; actives raise or lower the signal
In short: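 HepG2 cells transiently transfected with multiplexed cis-element reporter units measuring endogenous transcription factor activity; reporter mRNA read 24 h after dosing by RT-PCR, fluorescent labelling, HpaI digestion and capillary electrophoresis. Bidirectional fit against DMSO baseline.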

[10] = ATG_NRF2_ARE_CIS: Attagene CIS-FACTORIAL HepG2 Assay for human Nuclear Factor Erythroid 2 Related Factor 2 (NFR2) response to Antioxidant Response Elements (ARE) (AID 2282992); conditions: HepG2 Attagene ARE/NRF2 reporter, transcription factor activity; actives raise or lower the signal
In short: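 Using transiently transfected HepG2 cells exposed for 24 h, reporter mRNA levels were determined by RT-PCR with fluorescent primer extension and capillary electrophoresis, analysed for gain or loss of signal against DMSO.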

[11] = ATG_Oct_MLP_CIS: Attagene CIS-FACTORIAL HepG2 Assay for human Octamer-Binding Transcription Factor (Oct) (AID 2282993); conditions: HepG2 Attagene cis-factorial Oct reporter, mRNA; actives raise or lower the signal
In short: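 Cells of the HepG2 line express promoter-controlled reporter sequences whose mRNA levels, after 24 h treatment, are measured by RT-PCR and capillary electrophoresis. Increases and decreases are scored relative to DMSO.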

[12] = target: Cellular tumor antigen p53 (Homo sapiens) (UniProt P04637); assay: ATG_p53_CIS: Attagene CIS-FACTORIAL HepG2 Assay for human p53 Transcription Factor (AID 2282994); conditions: HepG2 p53 cis-element reporter, Attagene mRNA; actives raise or lower the signal
In short: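 In HepG2 cells, reporter transcription units under cis-regulatory promoters were transiently introduced. Following 24 h treatment, RNA was processed to labelled, digested cDNA fragments read by capillary electrophoresis; fitting was bidirectional versus DMSO.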

[13] = target: Oxysterols receptor LXR-beta (Homo sapiens) (UniProt P55055); assay: ATG_LXRb_TRANS: Attagene TRANS-FACTORIAL HepG2 Assay for human Liver X Receptor beta (LXRb) (AID 2282981; active means hit-call score of the fitted dose curve at least 0.9, where 1 is the maximum); conditions: HepG2 Attagene TRANS GAL4-LXRb reporter, mRNA
In short: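 Measures induction of a Gal4-driven reporter transcript in HepG2 cells expressing an exogenous LXRb-Gal4 fusion. Cells are exposed to compound for 24 h before RNA isolation and RT-PCR with capillary electrophoresis detection.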

[14] = target: Nuclear receptor subfamily 4 group A member 2 (Homo sapiens) (UniProt P43354); assay: ATG_NURR1_TRANS: Attagene TRANS-FACTORIAL HepG2 Assay for human Nuclear Receptor Related Protein 1 (NURR1) (AID 2282985; active means hit-call score of the fitted dose curve at least 0.9, where 1 is the maximum); conditions: HepG2 Attagene TRANS reporter, mRNA readout
In short: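 Chimeric NR-Gal4 fusion activity measured in HepG2 after 24 h treatment. Reporter transcripts detected by RT-PCR and capillary electrophoresis fluorescence; positive-direction curve fitting against DMSO.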

[15] = BSK_3C_TissueFactor: BioMAP Diversity Plus: 3C Assay for Tissue Factor Biomarker Activity (AID 2282997); conditions: BioMAP 3C HUVEC, tissue factor biomarker readout; actives raise or lower the signal
In short: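 After a 24 h chemical exposure of primary human umbilical vein endothelial cells, Tissue Factor levels were quantified by ELISA.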

[16] = BSK_3C_VCAM1: BioMAP Diversity Plus: 3C Assay for Vascular cell adhesion molecule 1 (VCAM1) Biomarker Activity (AID 2282999); conditions: BioMAP 3C HUVEC, VCAM1 ELISA, cytokine-stimulated; actives raise or lower the signal
In short: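 Vascular primary endothelium (human umbilical vein) was exposed to chemicals and assayed 24 h later. VCAM-1 levels came from ELISA, with DMSO serving as baseline for bidirectional fitting.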

[17] = target: Glucocorticoid receptor (Homo sapiens) (UniProt P04150); assay: ATG_GR_TRANS: Attagene TRANS-FACTORIAL HepG2 Assay for human Glucocorticoid Receptor (GR) (AID 2282978; active means hit-call score of the fitted dose curve at least 0.9, where 1 is the maximum;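 further: activators score as hits since higher reporter transcript over DMSO is fitted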); conditions: HepG2 Attagene TRANS GR reporter, mRNA transcription
In short: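 HepG2 cells transiently transfected with multiplexed reporter units in which chimeric NR-GAL4 proteins drive GAL4-UAS reporters; 24 h compound exposure. Reporter mRNA measured by RT-PCR, 6-FAM labelling, HpaI digestion and capillary electrophoresis; gain-of-signal fitted versus DMSO.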

[18] = target: Hepatocyte nuclear factor 4-alpha (Homo sapiens) (UniProt P41235); assay: ATG_HNF4a_TRANS: Attagene TRANS-FACTORIAL HepG2 Assay for human Hepatocyte Nuclear Factor 4 alpha (HNF4a) (AID 2282982; active means hit-call score of the fitted dose curve at least 0.9, where 1 is the maximum); conditions: HepG2 HNF4a transactivation reporter, mRNA readout
In short: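 In this trans-factorial format, a chimeric HNF4a-GAL4 fusion drives a GAL4-UAS reporter in transfected HepG2 liver cells. After 24 h treatment, reporter mRNA induction is measured by RT-PCR with capillary electrophoresis, relative to DMSO.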

[19] = BSK_3C_uPAR: BioMAP Diversity Plus: 3C Assay for Urokinase-type plasminogen activator receptor (uPAR) Biomarker Activity (AID 2282998); conditions: BioMAP 3C HUVEC, uPAR biomarker ELISA; actives raise or lower the signal
In short: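 Endothelial primary cells of human umbilical vein origin received test chemical; 24 h later uPAR was assayed by ELISA. Fitting was bidirectional, DMSO as negative control.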

Measured: AC50

Chain of Oxysterols receptor LXR-beta (Homo sapiens) (P55055 whole entry, looked up, the tested form may be a part): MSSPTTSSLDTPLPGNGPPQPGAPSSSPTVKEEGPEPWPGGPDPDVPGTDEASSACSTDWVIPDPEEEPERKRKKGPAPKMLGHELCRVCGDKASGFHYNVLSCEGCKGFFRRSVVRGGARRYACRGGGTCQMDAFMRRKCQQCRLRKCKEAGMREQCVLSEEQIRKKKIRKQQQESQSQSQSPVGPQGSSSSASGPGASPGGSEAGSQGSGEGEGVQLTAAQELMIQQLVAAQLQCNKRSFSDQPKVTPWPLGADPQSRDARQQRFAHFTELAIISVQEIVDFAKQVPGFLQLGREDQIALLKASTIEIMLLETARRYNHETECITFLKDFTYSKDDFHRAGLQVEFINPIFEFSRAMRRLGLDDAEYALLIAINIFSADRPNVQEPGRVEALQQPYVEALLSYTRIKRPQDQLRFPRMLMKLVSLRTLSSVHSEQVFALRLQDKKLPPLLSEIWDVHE
Chain of Bile acid receptor (Homo sapiens) (Q96RI1 whole entry, looked up, the tested form may be a part): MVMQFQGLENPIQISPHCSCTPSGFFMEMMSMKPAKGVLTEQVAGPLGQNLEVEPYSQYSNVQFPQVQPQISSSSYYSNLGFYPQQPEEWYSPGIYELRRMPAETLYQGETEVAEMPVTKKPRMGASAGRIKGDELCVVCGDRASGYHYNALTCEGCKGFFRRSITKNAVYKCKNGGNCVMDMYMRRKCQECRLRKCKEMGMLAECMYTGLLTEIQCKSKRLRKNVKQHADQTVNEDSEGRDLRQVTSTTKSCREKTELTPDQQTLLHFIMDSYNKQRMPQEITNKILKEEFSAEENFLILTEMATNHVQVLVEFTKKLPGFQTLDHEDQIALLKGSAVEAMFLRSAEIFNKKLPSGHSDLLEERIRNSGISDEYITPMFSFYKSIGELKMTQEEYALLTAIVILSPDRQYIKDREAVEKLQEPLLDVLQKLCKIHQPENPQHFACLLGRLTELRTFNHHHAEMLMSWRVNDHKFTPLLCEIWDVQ
Chain of Myc proto-oncogene protein (Homo sapiens) (P01106 whole entry, looked up): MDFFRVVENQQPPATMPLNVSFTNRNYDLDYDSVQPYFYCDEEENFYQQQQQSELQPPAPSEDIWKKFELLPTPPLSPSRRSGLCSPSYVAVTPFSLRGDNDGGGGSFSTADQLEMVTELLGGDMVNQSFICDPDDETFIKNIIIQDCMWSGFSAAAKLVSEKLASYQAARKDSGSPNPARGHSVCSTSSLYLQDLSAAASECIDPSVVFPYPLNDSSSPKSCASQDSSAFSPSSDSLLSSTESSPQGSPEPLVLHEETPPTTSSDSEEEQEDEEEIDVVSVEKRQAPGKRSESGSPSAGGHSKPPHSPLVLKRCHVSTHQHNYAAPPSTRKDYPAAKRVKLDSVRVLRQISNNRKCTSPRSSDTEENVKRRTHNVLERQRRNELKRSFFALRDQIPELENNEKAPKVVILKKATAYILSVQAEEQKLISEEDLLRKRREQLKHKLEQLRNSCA
Chain of Glucocorticoid receptor (Homo sapiens) (P04150 whole entry, looked up, the tested form may be a part): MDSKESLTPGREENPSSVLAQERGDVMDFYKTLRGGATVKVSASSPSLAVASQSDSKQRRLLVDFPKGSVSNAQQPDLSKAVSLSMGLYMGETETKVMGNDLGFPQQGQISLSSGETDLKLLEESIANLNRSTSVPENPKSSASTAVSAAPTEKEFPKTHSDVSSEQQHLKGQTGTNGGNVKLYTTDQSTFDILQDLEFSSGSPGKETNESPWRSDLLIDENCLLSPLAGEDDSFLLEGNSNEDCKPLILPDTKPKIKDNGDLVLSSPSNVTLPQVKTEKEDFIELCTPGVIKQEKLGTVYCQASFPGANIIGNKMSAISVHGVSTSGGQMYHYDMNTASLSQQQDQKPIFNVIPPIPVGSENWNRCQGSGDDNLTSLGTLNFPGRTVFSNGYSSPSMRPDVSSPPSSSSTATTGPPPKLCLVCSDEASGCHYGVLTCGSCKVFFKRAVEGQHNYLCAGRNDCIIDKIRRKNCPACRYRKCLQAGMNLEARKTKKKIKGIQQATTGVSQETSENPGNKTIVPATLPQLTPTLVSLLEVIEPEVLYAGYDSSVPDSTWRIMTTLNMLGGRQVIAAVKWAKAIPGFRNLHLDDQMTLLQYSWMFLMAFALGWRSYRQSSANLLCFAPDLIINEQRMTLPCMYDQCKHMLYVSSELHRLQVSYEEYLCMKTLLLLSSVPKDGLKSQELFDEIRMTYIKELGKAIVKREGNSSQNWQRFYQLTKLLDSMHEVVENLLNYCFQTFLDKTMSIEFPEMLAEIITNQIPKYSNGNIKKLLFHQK
Chain of Transcriptional activator Myb (Homo sapiens) (P10242 whole entry, looked up): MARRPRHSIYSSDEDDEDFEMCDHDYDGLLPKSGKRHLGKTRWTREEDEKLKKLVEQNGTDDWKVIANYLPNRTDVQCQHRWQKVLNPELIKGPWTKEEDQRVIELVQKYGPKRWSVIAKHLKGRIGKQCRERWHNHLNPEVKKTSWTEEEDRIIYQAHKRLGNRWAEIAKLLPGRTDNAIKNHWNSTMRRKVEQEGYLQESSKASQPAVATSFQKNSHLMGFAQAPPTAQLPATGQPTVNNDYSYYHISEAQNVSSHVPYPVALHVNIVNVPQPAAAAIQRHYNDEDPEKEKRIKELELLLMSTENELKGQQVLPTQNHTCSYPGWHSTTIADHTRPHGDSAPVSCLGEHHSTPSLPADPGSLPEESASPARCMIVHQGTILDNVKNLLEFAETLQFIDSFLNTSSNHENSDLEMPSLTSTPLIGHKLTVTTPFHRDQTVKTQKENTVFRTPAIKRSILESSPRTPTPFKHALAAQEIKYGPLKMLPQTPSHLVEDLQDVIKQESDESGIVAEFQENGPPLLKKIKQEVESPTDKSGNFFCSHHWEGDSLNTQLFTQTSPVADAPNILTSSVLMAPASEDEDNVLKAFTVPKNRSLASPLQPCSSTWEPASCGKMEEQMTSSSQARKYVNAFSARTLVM
Chain of Cellular tumor antigen p53 (Homo sapiens) (P04637 whole entry, looked up, the tested form may be a part): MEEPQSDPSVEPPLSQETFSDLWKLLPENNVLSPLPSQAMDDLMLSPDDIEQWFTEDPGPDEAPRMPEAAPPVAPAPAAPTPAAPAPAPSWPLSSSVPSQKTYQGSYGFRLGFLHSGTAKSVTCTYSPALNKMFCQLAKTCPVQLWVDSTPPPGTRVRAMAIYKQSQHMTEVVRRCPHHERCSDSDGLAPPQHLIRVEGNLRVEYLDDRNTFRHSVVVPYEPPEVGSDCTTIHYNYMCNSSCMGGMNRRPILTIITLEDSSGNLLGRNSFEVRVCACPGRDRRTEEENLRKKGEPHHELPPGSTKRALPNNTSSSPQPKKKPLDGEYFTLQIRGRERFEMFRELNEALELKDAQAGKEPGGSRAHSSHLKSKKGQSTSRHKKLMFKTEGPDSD
Chain of Oxysterols receptor LXR-alpha (Homo sapiens) (Q13133 whole entry, looked up, the tested form may be a part): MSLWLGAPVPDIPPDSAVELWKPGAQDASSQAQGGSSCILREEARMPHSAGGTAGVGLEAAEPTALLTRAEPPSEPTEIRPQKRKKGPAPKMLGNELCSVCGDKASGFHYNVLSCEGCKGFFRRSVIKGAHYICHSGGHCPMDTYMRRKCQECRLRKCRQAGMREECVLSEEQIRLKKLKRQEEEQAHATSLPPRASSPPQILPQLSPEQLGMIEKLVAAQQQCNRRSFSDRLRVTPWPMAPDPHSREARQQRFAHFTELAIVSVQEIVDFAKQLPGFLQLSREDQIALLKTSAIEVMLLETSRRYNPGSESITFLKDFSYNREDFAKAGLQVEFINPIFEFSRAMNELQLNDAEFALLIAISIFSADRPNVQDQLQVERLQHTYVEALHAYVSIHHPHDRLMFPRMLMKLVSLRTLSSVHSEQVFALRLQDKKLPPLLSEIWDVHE
Chain of Nuclear respiratory factor 1 (Homo sapiens) (Q16656 whole entry, looked up): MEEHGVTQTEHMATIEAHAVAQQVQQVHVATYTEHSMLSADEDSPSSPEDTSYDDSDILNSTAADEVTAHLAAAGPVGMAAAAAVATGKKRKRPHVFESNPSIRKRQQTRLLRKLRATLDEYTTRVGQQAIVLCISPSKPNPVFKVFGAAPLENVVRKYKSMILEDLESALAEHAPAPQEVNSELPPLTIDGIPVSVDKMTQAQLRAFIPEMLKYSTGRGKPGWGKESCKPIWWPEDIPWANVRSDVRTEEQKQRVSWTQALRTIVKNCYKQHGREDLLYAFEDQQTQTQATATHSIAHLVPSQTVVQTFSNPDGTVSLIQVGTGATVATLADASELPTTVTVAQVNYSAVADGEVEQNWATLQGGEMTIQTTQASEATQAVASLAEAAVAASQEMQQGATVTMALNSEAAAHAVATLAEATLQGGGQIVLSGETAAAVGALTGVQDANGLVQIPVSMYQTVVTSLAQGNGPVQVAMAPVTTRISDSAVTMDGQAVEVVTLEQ
Chain of Nuclear receptor subfamily 4 group A member 2 (Homo sapiens) (P43354 whole entry, looked up, the tested form may be a part): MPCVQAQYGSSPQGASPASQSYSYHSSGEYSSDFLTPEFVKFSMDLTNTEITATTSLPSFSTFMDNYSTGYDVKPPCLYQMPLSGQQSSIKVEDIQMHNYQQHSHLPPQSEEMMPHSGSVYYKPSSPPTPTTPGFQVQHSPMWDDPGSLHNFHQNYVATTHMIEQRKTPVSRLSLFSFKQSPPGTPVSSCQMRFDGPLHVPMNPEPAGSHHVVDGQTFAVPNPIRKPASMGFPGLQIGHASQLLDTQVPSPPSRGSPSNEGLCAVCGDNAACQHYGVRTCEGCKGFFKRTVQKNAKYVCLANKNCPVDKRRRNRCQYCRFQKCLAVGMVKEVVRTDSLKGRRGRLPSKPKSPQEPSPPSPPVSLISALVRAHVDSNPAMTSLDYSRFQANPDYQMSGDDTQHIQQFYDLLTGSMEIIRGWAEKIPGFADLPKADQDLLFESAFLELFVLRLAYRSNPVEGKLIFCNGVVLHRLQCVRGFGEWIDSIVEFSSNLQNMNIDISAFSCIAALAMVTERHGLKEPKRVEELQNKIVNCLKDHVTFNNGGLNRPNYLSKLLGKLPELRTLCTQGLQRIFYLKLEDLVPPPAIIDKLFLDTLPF

O=[N+]([O-])c1cc(Cl)ccc1Cl
inactive: [1] | [2] | [3] | [4] | [5] | [6] | [7] | [8] | [9] | [10] | [11] | [12]

ClC(Cl)=C(c1ccc(Cl)cc1)c1ccccc1Cl
active: [7] 181 µM | [11] 100 µM | [15] 20 µM | [16] 10.7 µM
inactive: [1] | [13] | [3] | [14] | [5] | [6] | [8] | [9] | [12]

CCCCN(CCCC)SN(C)C(=O)Oc1cccc2c1OC(C)(C)C2
active: [15] 20 µM | [19] 32.3 µM | [16] 28.4 µM
inactive: [17] | [18] | [3] | [14] | [5] | [6] | [7] | [8] | [9] | [11]

Clc1ccc(Oc2ccccc2)cc1
inactive: [17] | [1] | [13] | [3] | [4] | [14] | [5] | [6] | [7] | [8] | [9] | [11] | [12]
active: [10] 177 µM

Cc1c([N+](=O)[O-])cc2c(c1[N+](=O)[O-])C(C)(C)CC2(C)C
inactive: [1] | [2] | [3] | [5] | [6] | [7] | [10] | [11] | [12] | [16]
active: [14] 14.6 µM | [8] 3.03 µM | [15] 3.62 µM

CCCCc1ccccc1
inactive: [1] | [2] | [14] | [5] | [6] | [7] | [8] | [10] | [11] | [15] | [16]

CC1=C(C(=O)Nc2ccccc2)S(=O)(=O)CCO1
inactive: [1] | [2] | [13] | [18] | [3] | [14] | [5] | [6] | [7] | [8] | [11]
active: [9] 122 µM | [12] 58 µM

CC(C)(C)N(NC(=O)c1ccc(Cl)cc1)C(=O)c1ccccc1
inactive: [1] | [2] | [13] | [3] | [14] | [5] | [6] | [7] | [8] | [11]

O=C(CBr)OCc1ccccc1
inactive: [17] | [1] | [2] | [3] | [5] | [6] | [7] | [8] | [9] | [11] | [12]

O=S1(=O)OCC2C(CO1)C1(Cl)C(Cl)=C(Cl)C2(Cl)C1(Cl)Cl (centres undefined)
inactive: [1] | [2] | [3] | [4] | [5] | [6] | [15] | [16]
active: [7] 178 µM | [8] 172 µM | [9] 8.15 µM | [10] 44.5 µM | [11] 170 µM | [12] 18.3 µM
